Most compounds without a hit are left out; they make up all but 7.9% or so of the library.
KB-V1 cytotox: qHTS assay for MDR1-selective chemotherapeutics: Primary screen using the drug-selected MDR subline cells KB-V1; Potency, µM (highest dose often 46.1 µM), actives largely listed as cytotoxic; KB-V1 MDR cells viability, CellTiter-Glo, 72 h; AID 1347076, 2019; 400,000 compounds, 3.4% hits; also: % is scaled to controls: 0 for no effect and ±100 for the full control effect; nearly all actives have a fitted effect of over 60% in size
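Readout: CellTiter-Glo luminescence, 10 min after addition. Cells: KB-V1 MDR subline, 72 h at 37 degrees C with compound. Analysis: corrected, normalized data fitted to concentration-effect curves.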
SW480 rerep: A quantitative high throughput screen for small molecules that induce DNA re-replication in SW480 colon adenocarcinoma cells. SW480 DNA re-replication, Hoechst DNA content imaging, 48 h. Potency, µM (titrated, usually from 46.1 µM), for the others: top-dose re-replication activation, hits mostly activators. 340,000 compounds, 1.8% hits. AID 624297, 2012; also: % of control where 0% means no effect; nearly all actives have a fitted effect of over 55% in size
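Readout is total intensity of Hoechst-stained nuclei, excited at 405 nm and collected at 500-530 nm. Compound treatment lasted 48 hr at 37 C in 5% CO2 before staining.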
HT1080 IDH1KD tx: qHTS for induction of synthetic lethality in tumor cells producing 2HG: qHTS for the HT-1080-IDH1KD cell line; HT-1080 IDH1 knockdown viability, ATP luminescence, 48 h; Potency, µM (doses to about 46.1 µM), without a hit: top-dose activity, negative = toxicity, usual class: cytotoxic; 360,000 compounds, 2% hits;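 also: 0% = DMSO wells and -100% = cell-free medium wells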
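Luminescent ATP read-out (CellTiter-Glo, 10 min at room temperature) after 48 h compound exposure at 37 °C gave viability of IDH1-knockdown HT-1080 cells. Activity was normalised to DMSO and cell-free wells, then fitted as concentration-response curves.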
KB-3-1 tox: qHTS assay for MDR1-selective chemotherapeutics: Primary screen using the parental adenocarcinoma cell KB-3-1; KB-3-1 viability, CellTiter-Glo ATP luminescence, 72 h; Potency, µM (titrated, usually from 46.1 µM), most hits filed as cytotoxic; 400,000 compounds, 1.4% hits; also: % is scaled to controls: 0 for no effect and ±100 for the full control effect; nearly all actives have a fitted effect of over 60% in size
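KB-3-1 parental drug-naive adenocarcinoma cells in DMEM/10% FBS, incubated 72 h at 37 C with pin-transferred compounds across a concentration series. Viability by CellTiter-Glo luminescence; concentration-response curves fitted after normalization.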
MCF10A rerep: A quantitative high throughput screen for small molecules that induce DNA re-replication in MCF 10a normal breast cells. MCF 10A DNA re-replication, Hoechst nuclear intensity, 48 h. Potency, µM (titrated, usually from 46.1 µM), inactives show at the highest dose activity, positive = re-replication, usual class: activators. 350,000 compounds, 2.9% hits; also: % of control where 0% means no effect; nearly all actives have a fitted effect of over 50% in size
HT1080-NT tox: qHTS for induction of synthetic lethality in tumor cells producing 2HG: qHTS for the HT-1080-NT fibrosarcoma cell line. HT-1080-NT fibrosarcoma viability, CellTiter-Glo ATP luminescence, 48 h. Potency, µM (doses to about 46.1 µM), for inactives: at the top dose activity, negative = less viability, actives largely listed as cytotoxic. 360,000 compounds, 1.6% hits. AID 686970, 2013;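 also: NT is the 2HG producing partner of a matched IDH1 knockdown line; 0% = DMSO-treated cells and -100% = media-only wells without cells; nearly all actives have a fitted effect of over 55% in size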
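Fibrosarcoma NT cells, 750 per well in 5% FBS RPMI, were exposed to compound for 48 hours. Viability: CellTiter-Glo luminescence.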
* hit, by the source's call; i = inactive; ? = inconclusive; · = no result given; ! = not active in a repeat; [ ] = another dose, or the depositor's remark. Calls follow the shape of the dose curve; as a rule, active = well fitted curve in the direction sought with a large enough effect; inconclusive = small, poorly fitted or top-dose-only effect, or another doubt; inactive = no such curve, though single readings can be large; an effect the other way counts as inactive or inconclusive. Potency is read from the fitted curve at half-maximal effect.

SMILES	KB-V1 cytotox	SW480 rerep	HT1080 IDH1KD tx	KB-3-1 tox	MCF10A rerep	HT1080-NT tox
COc1ccc(C(=O)NCCCNC(=O)c2cccnc2)cc1Br	i	-1%	10µM*	i	0%	?
CCCCCCC[n+]1ccc(/C=C/c2c(C)[nH]c3ccccc23)cc1	i	·	·	0.65µM*	·	·
COc1cc(N2C(=O)CSC23C(=O)N(Cc2cccc(F)c2)c2ccccc23)cc(OC)c1OC (stereo not given)	i	·	·	i	·	·
CCOC(=O)NC(=O)C(=CNc1ccccc1C)C(=O)NC(=O)OCC	i	-4%	21%	i	2%	19%
COc1ccc(OCC(O)CNC2CCCC2)cc1 (stereo not given)	i	-3%	-2%	i	9%	-1%
CC1(C)CC2CC(C)(CN2C(=O)c2cc(-c3ccc(F)cc3)on2)C1 (stereo not given)	i	20%	10%	i	?	16%
Cc1ccc(-c2[nH]ncc2CNCCc2cnn(-c3ccccc3)c2)cc1C	i	?	?	?	?	18µM*
Cc1ccc(C(=O)COC(=O)c2ccc3c(c2)C(=O)N(c2cccc4ncccc24)C3=O)cc1C	i	1%	-22%	i	16µM*	-20%
COc1ccccc1NS(=O)(=O)c1cccc(C(=O)N/N=C/c2ccc([N+](=O)[O-])o2)c1	?	13µM*	?	?	21µM*	?
OCC[n+]1ccc(/C=C/c2c[nH]c3ccccc23)cc1	i	22%	-9%	?	?	-2%
COc1ccc(C(=O)NNC(=S)NC(=O)c2cccs2)cc1	i	14%	?	?	?	?
CCCCCn1c(=O)[nH]c2cc(C(=O)NCCCN(C)Cc3ccccc3)ccc2c1=O	21µM*	?	6%	?	28%	0%
CN=Cc1nc(-c2ccccc2)oc1O	i	-6%	-10%	i	-1%	-5%
CC(C)(C)NC(=O)CN(Cc1cccs1)C(=O)CN1C(=O)C(=O)c2ccccc21	i	?	0%	i	2.1µM*	1%
COc1ccc(NC(=O)C2CCCN(c3nc(C)cc(C)n3)C2)cc1 (stereo not given)	?	-24%	4%	i	2.9µM*	-3%
Cc1ccc(NS(=O)(=O)c2ccc3c(c2)CC(=O)N3)c(C)c1	i	-3%	10%	i	11%	-1%
CCCOc1ccc(C(=O)CCC(=O)OCC(=O)Nc2cccc(S(N)(=O)=O)c2)cc1	i	7%	-1%	i	-2%	-8%
COc1ccc(CNC(=O)CSc2nnc3c(n2)[nH]c2ccccc23)cc1	i	-1%	1%	i	-6%	2%
O=C1/C(=C/c2ccccn2)COc2ccccc21	i	?	-14%	i	?	-21%
CCn1c2ccccc2c2nc3ccccc3nc21	i	14%	-17%	i	13µM*	-17%
CC(=O)c1ccc(NS(=O)(=O)c2cc3c(cc2C)N(C)CCO3)cc1	i	0%	16µM*	i	0%	?
Cc1cccc(Cn2c(-c3ccccc3)nc3ccccc32)c1	i	·	·	?	·	·
CCCCN(CC)S(=O)(=O)N1CCC(C(=O)NCc2ccc(F)cc2)CC1	16µM*	8%	6%	i	-13%	-1%
COc1ccc(SC[C@H](C)CN2CC[C@H](C(C)(C)C)CCC2=O)cc1	15µM*!	1%	-19%	?	?	-22%
O=C(Nc1ccc(S(=O)(=O)N2CCCC2)cc1)Nc1ccc(F)cc1F	i	-5%	-25%	i	5%	-2%
SMILES	KB-V1 cytotox	SW480 rerep	HT1080 IDH1KD tx	KB-3-1 tox	MCF10A rerep	HT1080-NT tox
CCCCN(Cc1ccccc1)S(=O)(=O)c1cc(Br)cc2c1N(C(=O)C1CC1)CC2	i	·	·	i	·	·
COc1cc2c(cc1OC)C(=O)N1[C@H]3c4cc(Cl)ccc4OC[C@@H]3[C@H](c3ccccc3)[C@]1(C)C(=O)N2	?	?	?	?	9.2µM*	-11%
O=C(NCCN1C(=O)S/C(=C\c2ccc(Cl)c([N+](=O)[O-])c2)C1=O)C1=COCCO1	i	-644%	?	?	3.7µM*	15µM*
COc1ccccc1/C=N/NC(=O)CSc1cc(C)nc2ccccc12	i	?	?	?	13µM*	?
S=C(NCC1CCCO1)Nc1ccccc1Cl (stereo not given)	?	-11%	1%	i	2%	4%
O=[N+]([O-])/C=C\c1ccc(N2CCCC2)c(F)c1	?	18µM*	3.3µM*	?	18µM*	?
Cc1cc(C(=O)COC(=O)c2ccccc2O)c(C)n1CC1CCCO1 (stereo not given)	?	-15%	?	i	12%	-3%[9.24 µM]
CCOc1cc(NC(=O)c2cccs2)c(OCC)cc1NC(=O)CCC(=O)NCC1CCCO1 (stereo not given)	i	6.5µM*	18%	i	?	11%
CCCN(c1ccc(OCC)cc1)S(=O)(=O)c1ccc2c(c1)NC(=O)CO2	1.6µM*	?	-15%	?	3%	-4%
CCc1nc(N2CCN(Cc3ccc4c(c3)OCO4)CC2)c2oc3ccccc3c2n1	10µM*	?	?	20µM*	9.2µM*	?
CCc1ccc(CNCc2c(C(=O)O)n(Cc3ccc(C)cc3)c3cc(C)ccc23)cc1	i	·	·	18µM*	·	·
COc1cc(/C=C/c2ccc3cccc(O)c3n2)cc(OC)c1OC	?	17%	6.5µM*	?	?	8.2µM*
CCCSc1ccc(-c2nn(-c3ccccc3)cc2/C=C(/C#N)C(=O)NCCCOC)cc1	?	4.1µM*	3%	i	9%	1%
CCOc1ccc(CN2C(=O)c3ccccc3C2=O)cc1C(=O)N1CCC(C(N)=O)CC1	·	-1%	-8%	·	3%	-6%
CCC1CCCCN1Cc1nc(Cc2ccccc2Cl)no1 (stereo not given)	i	1%	0%	i	-6%	0%
CC(=NNC(=O)c1ccncc1)c1ccccc1O	i	0.58µM*	?	?	18µM*	?
CC1(C)CC(=O)C=C(N=CC2=C(O)CC(C)(C)CC2=O)C1	i	-8%	-2%[9.24 µM]	i	8%	0%

Screens: PubChem BioAssay, National Center for Advancing Translational Sciences (NCATS)
